Results published in PubChem BioAssay AID1117361 (Southern Research Institute, 2015).
In all, about 3,600 compounds went through this assay and about 900 (25%) were called active. How the calls were made is not given here. Not all results are given here. Entries with a potency or affinity are not part of this list.

Biological target: Protein Tat (Human immunodeficiency virus type 1 group M subtype B (isolate HXB2)) (UniProt P04608)
Assay: HIV-1 Tat–TAR interaction blockers – biochemical, fluorescence polarization, FAM-labeled TAR RNA, counter-screen for Vif-APOBEC3G degradation inhibitor project, dose response (AID 1117361)
Details: Tat-TAR RNA binding; series mostly up to 100 µM

SMILES	outcome
CCOc1ccccc1C(=S)NC1CCCCC1	inactive
CCOC(=O)C(NC(=O)NC1CCCCC1)(c1ccccc1)C(F)(F)F (configuration not stated)	inactive
COc1cc(CN2CCNC(=O)C2CC(=O)N(Cc2nccn2C)C(C)C)cc(OC)c1 (configuration not stated)	inactive
CCOCC(=O)Nc1nc2ccc(OC)cc2s1	inactive
CC(NC(=O)c1cccs1)C(c1cccs1)N1CCN(Cc2ccccc2)CC1 (configuration not stated)	inactive
COCCCN1C(=O)C(O)=C(C(C)=O)C1c1ccccn1 (configuration not stated)	inactive
CCOc1ccc(OCC)c(S(=O)(=O)NCc2ccc3c(c2)OCO3)c1	inactive
COC(=O)CC(NS(=O)(=O)c1cccs1)c1cccc2ccccc12 (configuration not stated)	inactive
Cc1ccc(SCCNC(=O)c2cccc([N+](=O)[O-])c2C)cc1	inactive
CCOC(=O)Cn1c(=O)oc2cc(S(=O)(=O)Nc3c(C)cc(C)cc3C)ccc21	inactive
CCOc1ccc(Br)cc1/C=N/O	inactive
O=C(CN1C(=O)c2ccccc2C1=O)NCC(=O)OCC(=O)c1cccc([N+](=O)[O-])c1	inactive
O=C1CN(C(=O)COC(=O)C23CC4CC(CC(O)(C4)C2)C3)c2ccccc2N1	inactive
COc1ccc(NC(=O)CCc2nc(-c3ccccc3F)no2)cc1	inactive
O=C(NCCCN1CCOCC1)c1ccc(Br)s1	inactive
CC1CCN(C(=O)CCc2nc3cc(S(=O)(=O)N(C)C)ccc3n2C)CC1	inactive
CCC(CC)NC(=O)Nc1ccc(F)cc1F	inactive
CCC(CC)c1nc2cc(OC)c(OC)cc2c(=O)o1	inactive
Oc1ccc(C2Nc3cccc4cccc(c34)N2)c(O)c1	inactive
CCOC(=O)C1CCCC12Nc1cccc3cccc(c13)N2 (configuration not stated)	inactive
CCCCc1nc2sc3c(=O)[nH]cnc3c2c2c1CCCC2	inactive
Cc1cccnc1Nc1nc(-c2ccc(O)c(O)c2)cs1	inactive
CC(C)(C)C(=O)OCc1nc(-c2ccc(O)c(O)c2)cs1	inactive

SMILES	outcome
CCc1nnc(NC(=O)c2ccc(S(=O)(=O)N(CC(C)C)CC(C)C)cc2)o1	inactive
CCCNC(=O)c1ccc(-c2nc3ccccc3s2)s1	inactive
Cc1nnc(SCCCn2c(N3CCN(c4ccccc4)CC3)nc3c2c(=O)[nH]c(=O)n3C)s1	inactive
NCCCSC1=NCCCN1	inactive
CCCCCOC(=O)C1=C(C)Nc2nnnn2C1c1ccccc1Cl (configuration not stated)	inactive
COc1ccccc1NC(=O)C1=C(C)Nc2nnnn2C1c1ccccn1 (configuration not stated)	inactive
COc1cccc(N2C(=O)C3ON(c4ccccc4)C(c4cccs4)C3C2=O)c1 (configuration not stated)	inactive
COc1ccc(N2CCN(CC(=O)c3c(C)n(C)c4ccc(OC)cc34)CC2)cc1	inactive
CN1CCN(CCCNC(=O)C2CC(=O)N(C3CCCCC3)C2)CC1 (configuration not stated)	inactive
C=CCn1c(C)cc(C(=O)COC(=O)C2CC(=O)N(Cc3ccccc3)C2)c1C (configuration not stated)	inactive
CC1C/C(=N/N2C(=O)CSC2=S)CC(C)(C)C1 (configuration not stated)	inactive
COCCNc1nc2c(c(=O)n(C)c(=O)n2C)n1Cc1cccc(C)c1	inactive
CCOc1cc(C(=O)Nc2cc(C)ccn2)cc(OCC)c1OCC	inactive
COc1ccc(S(=O)(=O)n2nc(OC(=O)c3ccc(C)cc3)cc2N)cc1	inactive
Nc1ccc(N=Nc2ccc(O)cc2)c(N)n1	inactive
COCCn1c(SCC(=O)N2CCC(C)CC2)nc2c([nH]c3ccccc32)c1=O	inactive
Cn1nc(C(F)(F)F)c2cc(C(=O)NC3CC3)sc21	inactive
O=[N+]([O-])c1ccc(CNc2ccc(F)cc2)s1	inactive
COc1cccc(CN2CCSCC2)c1	inactive
CCOc1ccc(N(CC(=O)Nc2cccc(OC)c2)S(=O)(=O)c2c(C)noc2C)cc1	inactive
CCN1CCN(S(=O)(=O)c2cccs2)CC1	inactive
O=[N+]([O-])c1ccc(O)c2ncccc12	inactive
O=c1c2ccccc2c(-c2ccccc2)nn1-c1cc(Cl)ccc1[N+](=O)[O-]	inactive

SMILES	outcome
Cc1ccccc1CS(=O)(=O)Cc1ccc(C(=O)N2CCOCC2)o1	inactive
O=C(COC(=O)Cc1cccc(C(F)(F)F)c1)NCC1CCCO1 (configuration not stated)	inactive
COc1ccc(CC(=O)Nc2ccc(-c3csc(C)n3)cc2)cc1	inactive
O=C(O)/C=C/c1ccc(S(=O)(=O)N2CCN(CCN3C(=O)C4C5C=CC(C5)C4C3=O)CC2)cc1 (configuration not stated)	inactive
COc1ccc(-n2c(SCC(=O)NNC(=O)c3ccccc3C)nnc2-c2ccncc2)cc1	inactive
CC(C)(C)c1cc(N/C=C\c2nnnn2-c2ccc(Br)cc2)no1	inactive
CC(/C=C/c1ccco1)=N\NC(=O)c1cccnc1	inactive
O=C(Nc1ccc2c(c1)oc1ccccc12)c1cccnc1	inactive
CCCCn1cnc2c1c(=O)n(C)c(=O)n2C	inactive
COc1ccc(/C=N/NC(=O)Cn2cnc3c2c(=O)n(C)c(=O)n3C)c(OC)c1OC	inactive
O=C(c1cc(COc2ccc(F)cc2F)on1)N1CCN(C2CCCC2)C(=O)C1	inactive
CC(C)CCn1cnc2c([nH]c3cccc(Cl)c32)c1=O	inactive
CCCS(=O)(=O)N1CCC(C(=O)NCCCN(CC)c2cccc(C)c2)CC1	inactive
CCc1nnc(NC(=O)C(NS(=O)(=O)c2ccc3c(c2)OCCO3)C(C)C)s1 (configuration not stated)	inactive
Nc1nc(SCc2nc(-c3ccccc3)no2)[nH]c(=O)c1-c1ccccc1	inactive
Cc1ccc(-c2nnn(CC(=O)N(c3ccc(F)cc3)C(C(=O)NC3CCCC3)c3ccco3)n2)o1 (configuration not stated)	inactive
O=C(CC(=O)NN=Cc1ccc2c(c1)CCC2)NN=Cc1ccc2c(c1)CCC2	inactive
O=S(=O)(c1ccc(NC(=S)N/N=C/c2ccc(O)c(O)c2)cc1)N1CCOCC1	inactive
Cc1[nH]c2ccccc2c1C(=O)CN1CCC(C(N)=O)(N2CCCCC2)CC1	inactive
C[C@H](NC(=O)c1ccco1)C(=O)Nc1cccc([N+](=O)[O-])c1	inactive
CCNS(=O)(=O)c1ccc(NS(=O)(=O)c2cc(C)ccc2C)cc1	inactive
N/C(=N\OC(=O)COc1ccc2ccccc2c1)c1ccccn1	inactive
Cc1ccc(-c2nn3c(C)nnc3s2)cc1NC(=O)CSc1ccc(Cl)cc1	inactive

SMILES	outcome
COc1ccc(C)cc1-n1c(SCC(=O)Nc2cc(C)on2)nc2sc(C)c(C)c2c1=O	inactive
CCCCn1c(CCNC(=O)CC)nc2ccccc21	inactive
CC(OC(=O)c1cccnc1)C(=O)NCc1ccc2c(c1)OCO2 (configuration not stated)	inactive
CCC(C)(C)NC(=O)C(c1ccc(F)cc1)N(Cc1ccco1)C(=O)c1cnccn1 (configuration not stated)	inactive
O=C(COC(=O)c1ccccc1Br)Nc1nnc(-c2ccccc2)o1	inactive
Cc1cc(C)cc(NC2=CC(=O)CC(c3ccco3)C2)c1 (configuration not stated)	inactive
O=C(O)CCCC(=O)NCCc1cccc(Cl)c1	inactive
COc1ccc(CSc2nnnn2C)cc1F	inactive
COc1ccc(OC)c(C(=O)CSc2nnnn2C)c1	inactive
CCOC(=O)C1(CCOC)CCN(Cc2cnc(-c3cccc(C)c3)nc2)CC1	inactive
CCOC(=O)c1c(C)[nH]c(C(=O)COC(=O)CSCC(=O)N(CC)CC)c1C	inactive
Cc1ccc(-c2csc(NC(=O)c3ccc(-c4ccccc4)cc3)n2)o1	inactive
Cc1ccc(NCc2nnc(SCc3ccc(C#N)cc3)n2Cc2ccco2)c(C)c1	inactive
c1ccc(Nc2ccccn2)cc1	inactive
CN(Cc1nc(-c2cccnc2)no1)S(=O)(=O)c1ccccc1	inactive
Cc1cccc2c1c1ccc3c(c1n2C)C(=O)C=CC3=O	inactive
CCOC(=O)c1csc(N)c1-c1ccc([N+](=O)[O-])cc1	inactive
CCOc1ccc(NC(=O)C2CCCN(S(=O)(=O)c3c(C)nn(C)c3C)C2)cc1 (configuration not stated)	inactive
COc1ccccc1N1CCN(C(=O)c2oc3cc(C)c(C)cc3c2C)CC1	inactive
CC(C)c1ccc(-c2nc(N3CCCCCC3)nc3n[nH]c(N)c23)cc1	inactive
Cc1ccc(S(=O)(=O)N(CC(=O)NCCC2=CCCCC2)Cc2ccccc2F)cc1	inactive
O=[N+]([O-])c1ccc2c(c1)S(=O)c1ccccc1-2 (configuration not stated)	inactive
COC(=O)CSc1nc2cc(C)cc(C)c2cc1C#N	inactive

SMILES	outcome
COc1cccc(C(=O)Nc2nc3c(s2)CN(C)CC3)c1	inactive
NC(=S)N=Nc1c(O)n(C2OC(=O)c3ccccc32)c2ccccc12 (configuration not stated)	inactive
CCOc1ccccc1C(=O)NCC(=O)OCC(=O)NCCc1ccc(S(N)(=O)=O)cc1	inactive
COC(=O)c1c(C)[nH]c(C=O)c1-c1ccccc1	inactive
COC(=O)C(O)(CC(=O)c1ccc(OC)cc1)C(F)(F)F (configuration not stated)	inactive
CCCC(NCC(=O)Nc1ccccc1C(=O)NC1CC1)c1ccccc1 (configuration not stated)	inactive
O=C(C1CCC(CNS(=O)(=O)c2cccc3cccnc23)CC1)N1CCCC1 (configuration not stated)	inactive
COc1ccc(NC(=O)C2CCCN2S(=O)(=O)c2cccc3cccnc23)c(OC)c1 (configuration not stated)	inactive
O=C(Nc1ccc(-c2noc(-c3cccs3)n2)cc1)c1cccnc1	inactive
COc1ccc(-c2nc(C(N)=O)c3[nH]c(=O)n(-c4cccc(Cl)c4)c3n2)cc1OC	inactive
O=c1cc(-c2ccc(O)cc2)oc2cc(O)c(C3OC(CO)C(O)C(O)C3O)c(O)c12 (configuration not stated)	inactive
CSCCC(NC(=O)C1CCC(C)CC1)C(=O)NCc1ccco1 (configuration not stated)	inactive
Cc1ccc(-n2c(SCC(N)=O)nc3c([nH]c4ccccc43)c2=O)cc1	inactive
CN1C(=O)c2ccccc2C(C(=O)O)C1c1cccc(F)c1 (configuration not stated)	inactive
Cc1cc(O)c(C(C)C)cc1N=Cc1ccc([N+](=O)[O-])cc1	inactive
Cc1ccc(-n2ncc3c(=O)[nH]cnc32)c(C)c1	inactive
O=C(NC1CCCCC1)C(c1ccc(Cl)cc1)N(C(=O)c1ccccn1)c1cccnc1 (configuration not stated)	inactive
COc1ccccc1NC(=O)c1cc2ccc(O)cc2o/c1=N\O	inactive
CCOC(=O)CSc1nnc(CNC(=O)c2cc(OC)c(OC)c(OC)c2)n1C	inactive
COC(=O)CSc1nnc(CNC(=O)Cc2ccccc2)n1-c1ccccc1OC	inactive
